# Data as given in the supplement of paper PMC9801561.
# ± gives the standard deviation of the averaged measurements.
# System: Escherichia coli Nissle 1917
# Assay: area under OmniLog respiration curve over 48 h (OmniLog units x h); higher = more growth / nutrient utilisation; extreme values may be limits of the assay
# Settings: nutrient role: C-Source, carbohydrate; incubation: 48 h, 37 °C
# 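Throughout, for DuctApe activity index of respiration/growth curve (0 no growth to 9 maximum): biolog PM4 phosphorus and sulfur plates, tetrazolium violet dye reduction read in the OmniLog every 15 min, kinetic curves scored by DuctApe, each plate run in triplicate.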
row,Compound,area under OmniLog respiration curve
1,OC[C@@H]1OC(O)[C@@H](O)[C@H](O)[C@H]1O (stereo partly drawn) [L-Glucose],29.9 ± 43
2,O=C[C@H](O)[C@H](O)[C@@H](O)CO [L-Lyxose],2670 ± 880
3,OCC1(O)OC[C@H](O)[C@@H](O)[C@@H]1O (stereo partly drawn) [L-Sorbose],6370 ± 540
4,OC[C@@H](O)[C@H](O)[C@H](O)[C@@H](O)CO [Dulcitol],3230 ± 100
5,OCc1ccccc1O[C@@H]1O[C@H](CO)[C@@H](O)[C@H](O)[C@H]1O [Salicin],4.72
6,OC1OC[C@@H](O)[C@H](O)[C@H]1O (stereo partly drawn) [D-Xylose],9160 ± 580
7,OC[C@@H](O)[C@@H](O[C@H]1O[C@H](CO)[C@@H](O)[C@H](O)[C@H]1O)[C@H](O)[C@@H](O)CO [Maltitol],4.72
8,OC[C@H]1OC(O)[C@@H](O)[C@@H](O)[C@@H]1O (stereo partly drawn) [D-Mannose],8430 ± 440
9,O=C(CO)[C@@H](O)[C@H](O)[C@H](O)CO[C@H]1O[C@H](CO)[C@@H](O)[C@H](O)[C@H]1O [Palatinose],174 ± 160
10,OC[C@H]1O[C@H](OC[C@H]2O[C@H](OC[C@H]3O[C@H](O[C@]4(CO)O[C@H](CO)[C@@H](O)[C@@H]4O)[C@H](O)[C@@H](O)[C@@H]3O)[C@H](O)[C@@H](O)[C@H]2O)[C@H](O)[C@@H](O)[C@H]1O [Stachyose],433 ± 380
11,CO[C@@H]1O[C@H](CO)[C@@H](O)[C@H](O)[C@H]1O [b-Methyl-D-Glucoside],6700 ± 470
12,CO[C@H]1O[C@H](CO)[C@@H](O)[C@H](O)[C@H]1O [a-Methyl-D-Glucoside],4.72
13,OCC1(O)OC[C@@H](O)[C@@H](O)[C@H]1O (stereo partly drawn) [D-Psicose],3500 ± 700
14,Nc1ncnc2c1ncn2[C@H]1C[C@H](O)[C@@H](CO)O1 [2`-Deoxyadenosine],8940 ± 560
15,OC[C@@H](O)C(O)[C@H](O)CO [D-Arabitol],4.72

# Same assay, conditions: nutrient role: C-Source, carboxylic acid; incubation: 48 h, 37 °C
row,Compound,area under OmniLog respiration curve
1,"O=C1O[C@H](CO)[C@@H](O)[C@H]1O [D-Ribono-1,4-Lactone]",4.72
2,O=C(O)CC(=O)O [Malonic acid],4.72
3,COC(=O)CCC(=O)O [Mono-Methylsuccinate],1170 ± 950
4,O=C(O)C(=O)O [Oxalic acid],5.41 ± 1.2
5,CC[C@H](O)C(=O)O [a-Hydroxybutyric acid],2930 ± 240
6,O=C(O)/C=C/C(=O)O [Fumaric acid],8610 ± 570
7,CCCCCCCCCC(=O)O [Capric acid],14.2 ± 6.8

# Same assay, conditions: nutrient role: sole nitrogen source (pyruvate carbon); incubation: 48 h, 37 °C
row,Compound,area under OmniLog respiration curve
1,NC(=O)NCCC[C@H](N)C(=O)O [L-Citrulline],1240 ± 540
2,C[C@H](N)C(=O)N[C@@H](Cc1cnc[nH]1)C(=O)O,6900 ± 1400
3,CCCCN [N-Butylamine],5.65 ± 1.6
4,O=c1cc[nH]c(=O)[nH]1 [Uracil],103 ± 170

# Same assay, conditions: nutrient role: sole phosphorus source (pyruvate carbon); incubation: 48 h, 37 °C
row,Compound,area under OmniLog respiration curve
1,N[C@H](COP(=O)(O)O)C(=O)O [O-Phospho-D-Serine],9260 ± 670
2,Cc1cn([C@H]2C[C@H](O)[C@@H](COP(=O)(O)O)O2)c(=O)[nH]c1=O [Thymidine 5`-Monophosphate],8850 ± 380
3,Cc1cn([C@H]2C[C@H](OP(=O)(O)O)[C@@H](CO)O2)c(=O)[nH]c1=O [Thymidine 3`-Monophosphate],8940 ± 450
4,O=P(O)(O)O[C@H]1[C@H](OP(=O)(O)O)[C@@H](OP(=O)(O)O)[C@H](OP(=O)(O)O)[C@@H](OP(=O)(O)O)[C@H]1OP(=O)(O)O [Inositol Hexaphosphate],8630 ± 520
5,Nc1nc2c(ncn2[C@@H]2O[C@H](CO)[C@@H](OP(=O)(O)O)[C@H]2O)c(=O)[nH]1 [Guanosine 3`-Monophosphate],9730 ± 510
6,O=P1(O)OP(=O)(O)OP(=O)(O)O1 [Trimetaphosphate],9730 ± 800
7,N[C@@H](Cc1ccc(OP(=O)(O)O)cc1)C(=O)O [O-Phospho-L-Tyrosine],8920 ± 320
8,O=P(O)(O)O[C@H]1O[C@H](CO)[C@@H](O)[C@H](O)[C@@H]1O [D-Mannose-1-Phosphate],9100 ± 340

# Same assay, conditions: nutrient role: sole sulfur source (pyruvate carbon); incubation: 48 h, 37 °C
row,Compound,area under OmniLog respiration curve
1,CS(=O)(=O)CC[C@H](N)C(=O)O [L-Methionine Sulfone],31.6 ± 21
2,N[C@@H](CSCSC[C@H](N)C(=O)O)C(=O)O [L-Djenkolic acid],7730 ± 190
3,OC[C@H]1O[C@@H](S)[C@H](O)[C@@H](O)[C@@H]1O [1-Thio-b-D-Glucose],1240 ± 430
4,"CSCCC(NC(C)=O)C(=O)O (racemic) [N-Acetyl-D,L-Methionine]",5080 ± 220

# System: Escherichia coli Nissle 1917
# Assay: DuctApe activity index of respiration/growth curve (0 no growth to 9 maximum) (index 0-9); higher = more growth / nutrient utilisation, active = 3 or more; extreme values may be limits of the assay
# Settings: nutrient role: C-Source, carbohydrate; incubation: 48 h, 37 °C
row,Compound,DuctApe activity index
1,OC[C@@H]1OC(O)[C@@H](O)[C@H](O)[C@H]1O (stereo partly drawn) [L-Glucose],0 (inactive)
2,O=C[C@H](O)[C@H](O)[C@@H](O)CO [L-Lyxose],4.33 (active)
3,OCC1(O)OC[C@H](O)[C@@H](O)[C@@H]1O (stereo partly drawn) [L-Sorbose],7 (active)
4,OC[C@@H](O)[C@H](O)[C@H](O)[C@@H](O)CO [Dulcitol],6 (active)
5,OCc1ccccc1O[C@@H]1O[C@H](CO)[C@@H](O)[C@H](O)[C@H]1O [Salicin],0 (inactive)
6,OC1OC[C@@H](O)[C@H](O)[C@H]1O (stereo partly drawn) [D-Xylose],8.67 (active)
7,OC[C@@H](O)[C@@H](O[C@H]1O[C@H](CO)[C@@H](O)[C@H](O)[C@H]1O)[C@H](O)[C@@H](O)CO [Maltitol],0 (inactive)
8,OC[C@H]1OC(O)[C@@H](O)[C@@H](O)[C@@H]1O (stereo partly drawn) [D-Mannose],8 (active)
9,O=C(CO)[C@@H](O)[C@H](O)[C@H](O)CO[C@H]1O[C@H](CO)[C@@H](O)[C@H](O)[C@H]1O [Palatinose],0 (inactive)
10,OC[C@H]1O[C@H](OC[C@H]2O[C@H](OC[C@H]3O[C@H](O[C@]4(CO)O[C@H](CO)[C@@H](O)[C@@H]4O)[C@H](O)[C@@H](O)[C@@H]3O)[C@H](O)[C@@H](O)[C@H]2O)[C@H](O)[C@@H](O)[C@H]1O [Stachyose],1.33 (inactive)
11,CO[C@@H]1O[C@H](CO)[C@@H](O)[C@H](O)[C@H]1O [b-Methyl-D-Glucoside],7.33 (active)
12,CO[C@H]1O[C@H](CO)[C@@H](O)[C@H](O)[C@H]1O [a-Methyl-D-Glucoside],0 (inactive)
13,OCC1(O)OC[C@@H](O)[C@@H](O)[C@H]1O (stereo partly drawn) [D-Psicose],4 (active)
14,Nc1ncnc2c1ncn2[C@H]1C[C@H](O)[C@@H](CO)O1 [2`-Deoxyadenosine],8.67 (active)
15,OC[C@@H](O)C(O)[C@H](O)CO [D-Arabitol],0 (inactive)
